# Counter-ions that a name gives are not always drawn.
# System: 4T1
# Experiment: % inhibition of 4T1 cell number vs DMSO control; higher = stronger growth inhibition
# Settings: 1 µM, 3 days
# Method in brief: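 In 96-well imaging plates whose edge wells went unused, 3000 4T1-H2B-GFP mouse breast cancer cells per well were seeded in 2% FBS medium onto plastic, denuded lung matrix, mCAF1 fibroblast-derived matrix, Matrigel (15 μg/mL) or 0.2% gelatin. Sixteen hours on, kinase inhibitors went in at 1 μM final for 3 days before formalin fixation, DAPI staining and imaging on an INCell Analyzer 2200. Counting of GFP-positive nuclei gave cell numbers, from which percent inhibition relative to control was derived.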
# [1] = substrate: lung fibroblast-derived matrix
# [2] = substrate: mCAF1 fibroblast-derived matrix
SMILES,% inhibition of 4T1 cell number (substrate: Matrigel) [%],% inhibition of 4T1 cell number (substrate: gelatin) [%],% inhibition of 4T1 cell number [1] [%],% inhibition of 4T1 cell number [2] [%],% inhibition of 4T1 cell number (substrate: plastic) [%]
O=c1cc(N2CCOCC2)oc2c(-c3ccccc3)cccc12,-14.7,-77.3,28.2,17.4,-56.8
Cn1cc(C2=C(c3cn(CCCSC(=N)N)c4ccccc34)C(=O)NC2=O)c2ccccc21,-9.32,35.1,-2.42,48.6,-25.7
CC[C@H](CO)Nc1nc(NCc2ccccc2)c2ncn(C(C)C)c2n1 [Roscovitine],-1.22,53.1,-2.74,3.56,-18.8
"O=C(O)C=Cc1cc(Br)c(Br)c(Br)c1Br [Casein Kinase II Inhibitor III, TBCA]",33.8,27.7,2.78,2.33,40.6
Nc1n[nH]c(N)c1N=Nc1ccc(O)cc1 [Cdk9 Inhibitor II],11,10.5,-8.89,-4.98,12
CS(=O)(=O)c1ccc(-c2nc(-c3ccc(F)cc3)c(-c3ccncc3)[nH]2)cc1,37.9,63,-4.16,14.7,52.9
CC(=O)c1ccc(N2CCOCC2)cc1O [DNA-PK Inhibitor III],0.894,-13.7,-5.23,-5.96,-24.1
Cc1nc2cc3nc(-c4cccs4)cnc3cc2n1C,47.1,-31.4,-7.74,-22.1,37.6
COc1ccc(COc2ccc(Cc3cnc(N)nc3N)cc2OC)cc1 [cFMS Receptor Tyrosine Kinase Inhibitor],-15.7,-87.3,2.62,11.3,-59.7
O=C1C(Cl)=C(N2C(=O)CCC2=O)C(=O)c2ccccc21 [MEK Inhibitor II],-30.5,-13.5,-5.8,50.2,-66.5
"CC[C@H](CO)Nc1nc(NCc2ccc(-c3ccccn3)cc2)c2ncn(C(C)C)c2n1 [CR8, (R)-Isomer]",99.5,98.7,-11.2,96,96.7
"NCCCn1cc(C2=C(c3c[nH]c4ccccc34)C(=O)NC2=O)c2ccccc21 [Bisindolylmaleimide III, Hydrochloride]",50.6,46.1,12.7,-60.9,37.2
Cc1cc2ncc(-c3ccccc3)nc2cc1C,1.93,65.9,-4.16,30.3,45.2
"N#CCCc1ccc2c(c1)-c1[nH]c3ccc([N+](=O)[O-])cc3c1CC(=O)N2 [Alsterpaullone, 2-Cyanoethyl]",55.6,51.8,-1.58,45.1,72.9
CC(C)[C@H](CO)Nc1nc(Nc2cc(N)cc(Cl)c2)c2ncn(C(C)C)c2n1 [Aminopurvalanol A],77.4,71.6,-15.7,41.1,80.1
O=C1c2ccccc2-c2n[nH]c3cccc1c23 [JNK Inhibitor II],-51.1,-11.8,-2.64,27.7,-62.6
O=c1c(O)c(-c2ccc(O)c(O)c2)oc2cc(O)c(O)c(O)c12 [Quercetagetin],28.5,52.6,-6.29,36.1,48.4
N#CC(C#N)=C(N)/C(C#N)=C/c1ccc(O)cc1,-1.44,52.7,-11.6,11.4,21.1
O=c1cc(N2CCOCC2)oc2c1ccc1ccccc12 [DNA-PK Inhibitor II],9.66,-23.4,34.1,-9.82,-13
CC(=O)O/N=C1/C(c2c(O)[nH]c3cc(Br)ccc23)=Nc2ccccc21 [GSK-3 Inhibitor X],-22.6,52.7,-8.8,59.3,58.1
O=C(Nc1ccc(Cl)cc1)c1ccccc1NCc1ccncc1 [VEGF Receptor Tyrosine Kinase Inhibitor II],28.8,-12.3,79.7,0.43,17.2
Nc1ncnc2c1c(I)cn2[C@@H]1O[C@H](CO)[C@@H](O)[C@H]1O [5-Iodotubercidin],15.7,59.3,7.74,34.1,24.1
CC(C)[C@H](CO)Nc1nc(Nc2cccc(Cl)c2)c2ncn(C(C)C)c2n1 [Purvalanol A],-8.87,15.8,83.6,40.3,-20.5
